The list is not random: actives were taken first. Their share in the collection is about 0.92%.
L3MBTL1 block = L3MBTL1 (human) inhibition; Q9Y468; AID 485360; Potency, µM (top dose mostly 57.1 µM), for inactives: at the highest dose activity, negative = inhibition, actives largely listed as inhibitors; 0.66% of 230,000 active; AlphaScreen L3MBTL1–H3K9me1 peptide binding; note: nearly all actives have a fitted effect of over 60% in size
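Displacement of a biotinylated histone H3(1-15) peptide monomethylated at Lys9 (75 nM) from L3MBTL1 (50 nM) was measured by AlphaScreen after a 30 min room-temperature compound incubation; cefsulodin titration served as intraplate control.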
APEX1 inh = APE1 (human) endonuclease inhibition | AID 2517 | 0.35% of 350,000 active | recombinant APE1, TAMRA/BHQ-2 abasic DNA cleavage fluorescence | Potency, µM (titrated, usually from 65.8 µM), without a hit: at the highest dose activity change, negative = inhibition, actives largely listed as inhibitors;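 note: plate controls were vehicle for no effect and reference inhibitor for full effect; nearly all actives have a fitted effect of over 55% in size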
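Enzyme (0.75 nM final) and test compound are incubated 15 min at room temperature before adding 50 nM quenched THF abasic-site duplex. Cleavage dequenches TAMRA, followed at 525/598 nm over three reads one minute apart.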
WRN helicase inh = blocks human WRN helicase | AID 651768 | WRN helicase unwinding, fluorescent forked duplex, kinetic | Q14191 | 0.46% of 360,000 active | Potency, µM (titrated, usually from 114 µM), for the others: at the highest dose activity change, negative = inhibition, most hits filed as inhibitors; note: nearly all actives have a fitted effect of over 55% in size
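Screening of the MLSMR collection measured strand separation of a quenched forked DNA duplex (100 nM) by 20 nM WRN with 2 mM ATP, all final. Compounds were preincubated with enzyme 15 min at room temperature.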
RECQ1 helicase = blocks DNA unwinding by human RECQ1 | 0.54% of 240,000 active | Potency, µM (highest dose often 57.3 µM), for the others: at the highest dose activity, negative = inhibition, most hits filed as inhibitors | RECQ1 DNA unwinding, red fluorescence kinetic read | P46063;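 note: plate controls were vehicle for no effect and no enzyme for full effect; nearly all actives have a fitted effect of over 30% in size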
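50 nM RECQ1T1 preincubated 15 min with compound in Tris pH 8.0 buffer with MgCl2, DTT, Tween-20 and 2.5 ug/ml poly(dI-dC); started with 200 nM TAMRA/BHQ-2 forked duplex and 2 mM ATP. Unwinding read as fluorescence (525/598 nm), two reads 2 h apart.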
BLM inh = inhibitors of human Bloom syndrome helicase BLM. P54132. recombinant BLM DNA unwinding, fluorescence dequenching. 0.2% of 350,000 active. Potency, µM (series often up to 56.1 µM), for the others: at the highest dose activity change, negative = inhibition, actives largely listed as inhibitors;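 note: plate controls were vehicle for no effect and no enzyme for full effect; nearly all actives have a fitted effect of over 35% in size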
* hit, by the source's call; [ ] = remark or other dose. Calls come from the whole dose curve; as a rule, active = well fitted curve in the direction sought with a large enough effect; inconclusive = small, poorly fitted or top-dose-only effect, or another doubt; inactive = no such curve, though single readings can be large; an effect the other way counts as inactive or inconclusive. Unless noted, % is set by controls: 0 for no effect and ±100 for the full control effect; potency is the fitted concentration of half-maximal effect.

How did Cc1nc2c(=O)[nH]c(=S)n(C)c2nc1C do in these assays?
L3MBTL1 block: -1%; APEX1 inh: -4%; WRN helicase inh: 56µM*; RECQ1 helicase: 4%; BLM inh: 3%

Results for Cn1nnnc1SCC1=C(C(=O)O)N2C(=O)[C@@H](NC(=O)[C@@H](O)c3ccccc3)[C@@H]2SC1 ?
RECQ1 helicase: -2%[25.9 µM]; BLM inh: 6%[21.4 µM]

How did COc1ccccc1CNC(=O)CN1C(=O)CSc2c1c(C)nn2-c1ccccc1 do in these assays?
BLM inh: 4%

What do the screens show for `Cn1sc(=O)n(Cc2ccccc2)c1=O`?
APEX1 inh: -3%; RECQ1 helicase: -6%; BLM inh: 0%

How did CCNc1cc(O)ccc1C do in these assays?
L3MBTL1 block: -5%; APEX1 inh: 47%; WRN helicase inh: -30%; RECQ1 helicase: 28µM*

Results for N#Cc1c(NC(=O)c2ccccc2Cl)n(Cc2ccccc2)c2nc3ccccc3nc12 ?
L3MBTL1 block: 10%; APEX1 inh: 2%; WRN helicase inh: inconclusive; RECQ1 helicase: inconclusive; BLM inh: 14µM*

How did CC(=O)Nc1ccc(NC(=O)CSc2nnc(NC(=O)c3ccc(Br)o3)s2)cc1 do in these assays?
APEX1 inh: 0%; WRN helicase inh: 56µM*; BLM inh: -8%

How did Nc1c(C(=O)Nc2ccccc2F)sc2nc(-c3ccco3)ccc12 do in these assays?
L3MBTL1 block: 8%; APEX1 inh: -6%; WRN helicase inh: -24%; RECQ1 helicase: 5%; BLM inh: -10%

How did N#Cc1nonc1-c1ccccc1 do in these assays?
APEX1 inh: 2%

What do the screens show for `COc1cccc(/C=N/Nc2snc(SC)c2C#N)c1O`?
L3MBTL1 block: -8%; APEX1 inh: -3%; WRN helicase inh: 50µM*; RECQ1 helicase: -5%; BLM inh: -30%

Results for O=C(O)c1ccccc1-n1cnnn1 ?
L3MBTL1 block: 4%; APEX1 inh: 0%; WRN helicase inh: -1%; RECQ1 helicase: -3%; BLM inh: 2%

What do the screens show for `COc1ccc(NC(=O)CSc2nnc(-c3ccccn3)n2N)cc1Cl`?
L3MBTL1 block: inconclusive; APEX1 inh: 13%; WRN helicase inh: -6%; RECQ1 helicase: 1%; BLM inh: -4%

Results for CC[C@H](NC(=O)[C@H](CCC(=O)O)NC(=O)[C@H](CCC(=O)O)NC(=O)[C@H](CC(=O)O[S+](=O)([O-])c1cccc2c(NCCN)cccc12)NC(=O)[C@H](CCC(=O)O)NC(=O)[C@H](CC(=O)O)NC(C)=O)C(=O)ON[C@@H](C)C(=O)N[C@@H](CO)C(=O)N[C@@H](CCCCNC(=O)c1ccc(N=Nc2ccc(N(C)C)cc2)cc1)C(N)=O ?
APEX1 inh: 0%; RECQ1 helicase: -6%; BLM inh: -4%

Results for Cc1ccc(NS(=O)(=O)c2cc([N+](=O)[O-])ccc2NNC(=S)Nc2cccc(Cl)c2)c(C)c1 ?
L3MBTL1 block: 25µM*; APEX1 inh: 23%; WRN helicase inh: inconclusive; RECQ1 helicase: -2%; BLM inh: -1%

How did CCC(=O)OCOc1ccc(/C=C2/CCC(CN(C)C)C2=O)cc1 (stereo unspecified) do in these assays?
WRN helicase inh: 11µM*

How did CN1c2ccc([N+](=O)[O-])cc2N(C)C1(C)c1ccccc1 (stereo unspecified) do in these assays?
L3MBTL1 block: 14µM*; APEX1 inh: -14%; WRN helicase inh: -7%; BLM inh: -12%

What do the screens show for `Cc1n[nH]c(C)c1Sc1ccccc1N=Cc1cc(Cl)cc([N+](=O)[O-])c1O`?
APEX1 inh: 0%; WRN helicase inh: 50µM*; RECQ1 helicase: -6%; BLM inh: -1%

How did COc1ccc(C(=O)NNC(=O)c2ccc(S(=O)(=O)N3CC(C)OC(C)C3)cc2)cc1 (stereo unspecified) do in these assays?
APEX1 inh: 18%; WRN helicase inh: 4%; RECQ1 helicase: 9%; BLM inh: -5%

How did COCc1cc(C)nc(OCC(=O)N/N=C/c2ccc(-c3cc([N+](=O)[O-])ccc3C)o2)c1C#N do in these assays?
L3MBTL1 block: 3%; APEX1 inh: -5%; WRN helicase inh: -3%; RECQ1 helicase: -14%; BLM inh: -3%

How did COc1cc2oc(=O)cc(-c3ccc(-c4ccc(NC(C)=O)cc4)cc3)c2c(OC)c1OC do in these assays?
APEX1 inh: 1%; RECQ1 helicase: -7%; BLM inh: -5%[75.6 µM]

What do the screens show for `O=C(CSc1nc2ccccc2[nH]1)N1CCCCC1`?
APEX1 inh: -3%; WRN helicase inh: 2%; RECQ1 helicase: -10%; BLM inh: -1%

How did O=C(O)c1cccc2cccnc12 do in these assays?
APEX1 inh: 4%; WRN helicase inh: 16%; RECQ1 helicase: -17%; BLM inh: -1%

Results for O=C(N[C@@H]1C/C=C\C[C@H](CC(=O)N(CCO)Cc2ccccc2)C(=O)N[C@@H](Cc2ccccc2)COC1=O)OCC1c2ccccc2-c2ccccc21 ?
L3MBTL1 block: -5%; APEX1 inh: -9%; WRN helicase inh: 9%

How did CC(O)(c1ccc(Cl)cc1)c1ccc(Cl)cc1 do in these assays?
APEX1 inh: -8%; RECQ1 helicase: -8%; BLM inh: -13%

What do the screens show for `CN1CCN(c2cc(-c3cc(O)c4ncccc4c3)ccn2)CC1`?
L3MBTL1 block: 28µM*; APEX1 inh: 27%

What do the screens show for `Cc1nc2c(=O)[nH]c(=S)[nH]c2[nH]c1=O`?
WRN helicase inh: 20µM*

How did CCOC(=O)C1=C(Cc2ccc(Cl)cc2)C(=O)c2ccccc2C1=O do in these assays?
APEX1 inh: 10%; WRN helicase inh: 35µM*; RECQ1 helicase: inactive; BLM inh: -10%

What do the screens show for `COC(=O)C1=C(C)NC(C)=C(C(=O)NCCCN2CCC(c3ccccc3)(c3ccccc3)CC2)C1c1ccc([N+](=O)[O-])cc1` (stereo unspecified)?
APEX1 inh: -5%; RECQ1 helicase: 2%; BLM inh: -8%

How did O=C(Cn1ncc(Cl)c(Cl)c1=O)N1CCOCC1 do in these assays?
L3MBTL1 block: 5%; APEX1 inh: -4%; WRN helicase inh: 3%; RECQ1 helicase: -2%; BLM inh: -4%

What do the screens show for `CCOC(=O)c1ccc(/C=C2/C=C(c3ccccc3)N(c3ccc(Cl)c(C(=O)O)c3)C2=O)cc1`?
L3MBTL1 block: -10%; APEX1 inh: 7%; WRN helicase inh: 50µM*; RECQ1 helicase: -14%; BLM inh: -13%

Bioassay records from PubChem BioAssay.
